Screens from PubChem.
SENP8 block-1: human SENP8 protease inhibitors, primary screen, biochemical, fluorescence, Nedd8 protein substrate, uHTS; Sentrin-specific protease 8 (Homo sapiens), Q96LD8; recombinant SENP8; inhibition, % at 20 µM; 0.64% of 360,000 active; AID 602440, 2012; in the data active = inhibition mostly above about 40%, no sharp cut-off; inactive = mostly below about 27%
Target sequence (Q96LD8 whole entry, looked up): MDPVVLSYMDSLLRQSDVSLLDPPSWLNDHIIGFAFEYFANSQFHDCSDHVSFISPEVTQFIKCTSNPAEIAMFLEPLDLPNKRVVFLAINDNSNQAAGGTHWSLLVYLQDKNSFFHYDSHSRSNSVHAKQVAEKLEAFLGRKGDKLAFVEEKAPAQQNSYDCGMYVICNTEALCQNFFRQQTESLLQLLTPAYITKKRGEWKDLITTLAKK
Platelet DG rel: inhibitors of platelet dense granule secretion, primary screen, cell-based, MLPCN, human platelets; human platelet-rich plasma, SFLLRN dense granule ATP release, luminescence; inhibition, %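 (compounds screened at 7.5 µM in platelet-rich plasma)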; 0.22% of 300,000 active;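 active = mean replicate score, as percent of positive control, at or above 50; inconclusive = mean below 50 but at least one replicate at or above 50; inactive = mean and every replicate below 50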
SENP8 block-2: SENP8 protease inhibitors, primary screen, biochemical, luminescence | Sentrin-specific protease 8 (Homo sapiens), Q96LD8 | purified SENP8, Z-RLRGG-aminoluciferin cleavage | inhibition, % at 10 µM | 1.2% of 330,000 active; in the data active = inhibition above about 50%
SENP7 block: SENP7 protease inhibitors, primary screen, biochemical, luminescence, uHTS; Sentrin-specific protease 7 (Homo sapiens), Q9BQF6; recombinant SENP7, Z-RLRGG-aminoluciferin luminescence, 40 min; inhibition, % at 5 µM; 1.5% of 330,000 active; AID 434973, 2010;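 active = inhibition above about 50% at the single test dose, limit read from the data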;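 note: plate controls were DMSO with enzyme for no effect and no enzyme buffer wells for full effect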
Target sequence (Q9BQF6 706-1050 limits assumed): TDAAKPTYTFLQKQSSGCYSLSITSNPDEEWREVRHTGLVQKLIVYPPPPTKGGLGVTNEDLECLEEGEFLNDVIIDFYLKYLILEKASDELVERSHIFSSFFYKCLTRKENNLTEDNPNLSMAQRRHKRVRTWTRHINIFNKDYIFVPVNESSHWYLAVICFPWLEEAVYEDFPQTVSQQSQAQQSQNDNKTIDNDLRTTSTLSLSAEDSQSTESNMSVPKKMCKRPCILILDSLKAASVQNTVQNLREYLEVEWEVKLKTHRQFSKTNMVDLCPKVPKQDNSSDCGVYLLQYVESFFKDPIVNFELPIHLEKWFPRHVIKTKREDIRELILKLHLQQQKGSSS
SENP6 inh: SENP6 protease inhibitors, primary screen, biochemical, luminescence, uHTS; 1.8% of 330,000 active; Recombinant SENP6 catalytic domain, aminoluciferin luminescence; inhibition, % at 10 µM; Sentrin-specific protease 6 (Homo sapiens), Q9GZR1;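 active = inhibition above about 50% at the single tested dose, limit read from the data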;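 note: plate controls were DMSO wells with enzyme for no effect and DMSO wells lacking enzyme for full effect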
SENP8 confirm: SENP8 protease inhibitors, retest, confirmation, biochemical, luminescence, single concentration | shares compounds with SENP7 block | Recombinant SENP8, Z-RLRGG-aminoluciferin luminescence, 60 min | inhibition, % at 12.5 µM | 40% of 6,200 active | AID 488912, 2010;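 active = mean inhibition across replicates above about 50%, limit read from the data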
SENP6 conf: SENP6 protease inhibitors, confirmation, biochemical, luminescence, single concentration. shares compounds with SENP7 block. recombinant SENP6, Z-RLRGG-aminoluciferin luminescence. inhibition, % at 12.5 µM. 58% of 6,200 active
SENP7 conf: SENP7 protease inhibitors, retest, confirmation, biochemical, luminescence, single concentration; recombinant SENP7, Z-RLRGG-aminoluciferin luminescence, 40 min; inhibition, % at 12.5 µM; shares compounds with SENP7 block; 69% of 6,200 active; AID 488917, 2010
Casp3 SENP sel: caspase-3 protease inhibitors, confirmation, selectivity assay for SENP inhibitor project, biochemical, single concentration | shares compounds with SENP7 block | purified caspase-3, Z-DEVD-aminoluciferin luminescence, 60 min | inhibition, % at 12.5 µM | 60% of 6,200 active;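 active = mean inhibition above about 50%, limit read from the data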;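 note: plate controls were enzyme with DMSO for no effect and wells without caspase-3 for full effect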
SENP luc ctr: interferes with luciferase luminescence in SENP counter-screen; 39% of 6,200 active; shares compounds with SENP7 block; AID 488919; Pre-incubated SENP8/Z-RLRGG-aminoluciferin, luciferase luminescence interference; inhibition, % at 12.5 µM;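 active = mean inhibition above about 50% when retested at one dose, limit read from the data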;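 note: plate controls were DMSO wells with completed reaction for no effect and substrate without enzyme for full effect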
The depositor's hits bear a star; u = inconclusive; x = no result given. Most compounds without a hit are left out; they make up all but 2.4% or so of the library.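 Rule for the calls, unless noted: active = mean inhibition above about 50% in the one-dose retest (limit read from the data); inactive = the rest.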

SMILES	SENP8 block-1	Platelet DG rel	SENP8 block-2	SENP7 block	SENP6 inh	SENP8 confirm	SENP6 conf	SENP7 conf	Casp3 SENP sel	SENP luc ctr
Cc1ccc2nc(C3CCCCC3)c(CC(C)(C)C)n2c1	0.2	x	x	x	x	x	x	x	x	x
CC(C)(C)c1ccc(C(=O)c2c[nH]c(C(=O)O)c2)cc1	5.3	-4.7	77.6*	75.4*	84.7*	34.1	76.4*	95.0*	21.2	83.8*
Oc1ccccc1/C=N/Nc1cccc2cccnc12	-60.7	9.0	86.5*	88.2*	92.3*	92.2*	96.1*	101.4*	79.9*	43.0
COc1ccc2nc(NNC(=O)c3cc(=O)c4ccccc4o3)sc2c1	-47.3	3.3	22.5	-2.3	47.2	x	x	x	x	x
COc1ccccc1NS(=O)(=O)c1cc(N)ccc1N1CCCC1	-356.4	x	1.2	-2.8	11.4	x	x	x	x	x
O=C(O)Cc1ccc2sc(-c3ccccc3)nc2c1	-1.9	24.3	92.5*	90.7*	98.9*	96.4*	97.0*	100.8*	97.3*	96.0*
Cc1ccc(C(=O)Nc2scc(-c3ccccc3)c2C(=O)O)o1	-253.1	8.7	66.5*	57.1*	49.9	85.5*	85.0*	96.1*	92.2*	81.7*
CC(C)NC(=O)C(=O)NCCC1CCCCN1S(=O)(=O)c1cccs1 (configuration not stated)	15.1	5.3	-13.1	9.7	-14.8	x	x	x	x	x
COc1ccc(NC(=O)CSc2ccc3nnc(CCNC(=O)c4ccccc4)n3n2)cc1OC	6.0	-5.2	0.0	6.0	1.7	x	x	x	x	x
c1ccc(-c2nnc(-c3ccccn3)s2)nc1	-20.0	-11.3	83.5*	89.4*	89.8*	91.0*	93.2*	101.5*	96.4*	87.7*
CCOC(=O)c1c(C)oc2c1cc(O)c1ccccc12	-47.9	11.6	26.2	71.7*	28.8	2.8	13.1	7.3	6.4	-1.5
CC(=O)Oc1ccc2oc(/C=C/N(C)C)c([N+](=O)[O-])c2c1	37.8	4.2	0.7	-2.4	9.0	x	x	x	x	x
CC1/C(=N/O)CC(c2ccccc2)NC1c1ccccc1 (configuration not stated)	9.8	-0.5	-8.3	88.8*	-38.5	6.3	6.9	9.0	3.9	2.8
C[C@H]1CN([C@@H](C)CO)C(=O)c2cc(Br)cnc2O[C@@H]1CN(C)S(C)(=O)=O	17.6	x	x	x	x	x	x	x	x	x
Oc1ccc(C=Nc2ccc(N3CCOCC3)cc2)c(O)c1	0.5	26.2	-22.7	1.9	-1.9	x	x	x	x	x
COC(=O)c1sccc1N/N=C/c1ccc(OC)c(OC)c1OC	-404.8	12.6	2.3	3.2	20.8	x	x	x	x	x
O=C(O)c1c(Cl)c(Cl)c(Cl)c(Cl)c1C(=O)OCC1CCCO1 (configuration not stated)	10.9	x	x	x	x	x	x	x	x	x
NCCc1c(-c2ccccc2)n(-c2ccccc2)c2ccccc12	-4.1	13.6	-16.4	4.9	-54.3	x	x	x	x	x
N/C(=N\OC(=O)N1CCOCC1)c1ccc(Cl)cc1	-1.9	-1.7	-13.2	-1.4	-0.2	x	x	x	x	x
COCCn1c(C)cc(C(=O)CSc2nnc(C)s2)c1C	18.8	2.9	9.6	50.4*	46.4	40.9	38.3	79.6*	80.8*	56.1*
CC(C)c1ccc(/C=N/Nc2ccc(C(=O)O)cc2)cc1	-100.8	-6.1	97.0*	100.6*	97.8*	99.2*	100.0*	102.6*	97.2*	98.6*
CCC(=O)Nc1cccc(C(=O)OCC(=O)c2ccccc2Cl)c1	4.9	7.7	-13.3	-2.4	13.0	x	x	x	x	x
O=C(Nc1ccn(Cc2ccccc2F)n1)c1ccc(COc2cccc(Br)c2)cc1	13.4	-3.3	87.7*	14.1	96.9*	-24.5	90.5*	102.6*	56.3*	96.9*
C/C(=N\OC(=O)c1ccc(Cl)c(Cl)c1)c1sc(C)nc1C	19.1	-0.1	29.5	48.7	51.3*	21.9	16.6	32.7	34.7	3.2
Cc1ccc(OC(=O)N(C)C[C@@H]2OCc3cn(nn3)CCCC(=O)N([C@@H](C)CO)C[C@H]2C)cc1	1.5	x	x	x	x	x	x	x	x	x
SMILES	SENP8 block-1	Platelet DG rel	SENP8 block-2	SENP7 block	SENP6 inh	SENP8 confirm	SENP6 conf	SENP7 conf	Casp3 SENP sel	SENP luc ctr
c1coc(C2=Nc3cccc4cccc(c34)N2)c1	35.7	3.6	13.6	5.0	50.0*	-21.5	-5.7	-9.1	-7.7	-3.2
O=C(O)c1ccc(N/N=C/C(Br)=C/c2ccccc2)cc1	-42.2	-1.3	95.8*	83.1*	100.6*	99.1*	100.2*	103.1*	85.1*	96.5*
CN(C)c1ccc(-c2nnc(-c3ccccc3F)o2)cc1	-392.8	-0.1	77.3*	84.6*	87.3*	33.8	66.6*	74.5*	78.6*	31.8
Cc1ccc(/C=N/Nc2ccc3ccccc3n2)o1	-457.4	x	85.0*	88.3*	78.7*	92.8*	92.8*	100.0*	91.7*	85.1*
COc1ccsc1NC(=O)OCc1ccc(Cl)cc1	1.7	0.6	49.4	37.9	50.5*	57.9*	56.3*	84.5*	55.2*	62.5*
CS(=O)(=O)N1CCN(c2nc3ccc(Cl)cc3s2)CC1	26.0	1.4	9.3	0.3	-14.2	x	x	x	x	x
CCCCN1C(=O)/C(=C2\SC(N3CCCCC3)=NC2=O)c2ccccc21	12.7	6.3	-6.7	10.6	26.1	x	x	x	x	x
COc1ccc(-c2cc3ccccc3c(=O)o2)cc1	-439.7	x	x	x	x	x	x	x	x	x
Cc1noc(C)c1-c1ccc(C(=O)NC2CCCCC2)c2occc12	-7.7	x	x	x	x	x	x	x	x	x
Cc1cc(C)nc(NC(=O)/C=C/c2ccc3c(c2)OCO3)c1	-255.4	8.1	71.1*	90.5*	86.2*	12.2	72.9*	99.8*	87.5*	51.7*
Cc1nc2cc(NC(=O)Nc3cccc([N+](=O)[O-])c3)ccc2n1C	16.2	4.7	32.0	66.4*	73.3*	34.1	54.0*	91.8*	75.6*	9.3
CCOC(=O)C1CCN(C(=O)Cn2nc(C)n3c(cc4cc(C)ccc43)c2=O)CC1	-69.7	-9.0	-14.5	-11.1	-14.3	x	x	x	x	x
Cc1ccccc1C(=O)Oc1ccc2ccc(O)cc2c1	1.7	1.7	59.1*	58.5*	72.9*	49.5	76.0*	84.5*	24.7	24.1
